The results in this text go back to PubChem BioAssay (Tox21).

Assay [1] can be described thus: qHTS assay to identify small molecule antagonists of the thyroid receptor (TR) signaling pathway - cell viability counter screen (AID 743064). Further: nearly all actives have a fitted effect of over 50% in size. Further: potency means the concentration at half of the fitted maximal effect. Summed up: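 Fluorescence from CellTiter-Fluor, added after 23.5 h exposure at 37 °C, reported viability of GH3.TRE-Luc cells co-treated with compound and 1 nM T3. Measured in the same wells as the luciferase TR readout.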

The nature of assay [2]: qHTS assay to identify small molecule antagonists of the thyroid receptor (TR) signaling pathway (AID 743065). Further: nearly all actives have a fitted effect of over 55% in size. Further: potency means the concentration at half of the fitted maximal effect. The method, boiled down: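 GH3.TRE-Luc rat pituitary cells carrying two TR response elements driving luciferase were plated for 4 h, given compound plus 1 nM T3 (final), and incubated 23.5 h at 37 C. ONE-Glo luminescence measured reporter inhibition; CellTiter-Fluor fluorescence tracked cytotoxicity.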

The test system of assay [3] is thyroid hormone receptor (rat, GH3 cells). Briefly: qHTS assay to identify small molecule agonists of the thyroid receptor (TR) signaling pathway (AID 743066; calls by dose curve).
Assay [4] in a line: qHTS assay to identify small molecule antagonists of the estrogen receptor alpha (ER-alpha) signaling pathway - cell viability counter screen (AID 743074; calls by dose curve; further: nearly all actives have a fitted effect of over 45% in size; further: potency means the concentration at half of the fitted maximal effect).
Assay [5] can be described thus: qHTS assay to identify small molecule antagonists of the estrogen receptor alpha (ER-alpha) signaling pathway using the BG1 cell line - cell viability counter screen (AID 743081).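 Further: compound given together with 17beta-estradiol as the ER stimulus; nearly all actives have a fitted effect of over 45% in size.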 Further: potency means the concentration at half of the fitted maximal effect.
The nature of assay [6]: qHTS assay to identify small molecule that activate the aryl hydrocarbon receptor (AhR) signaling pathway - cell viability counter screen (AID 743086). Further: nearly all actives have a fitted effect of over 45% in size. Further: potency means the concentration at half of the fitted maximal effect. The method, boiled down:
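HepG2-AhR-luc (HG2L7.5c1) cells, 4000/well, were preincubated 5 h at 37C, exposed to compound in qHTS format for 24 hr at 37C, then given CellTiter-Fluor for 30 min; viability was read as fluorescence in the reporter wells.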

For another assay, the target named is Aromatase (Homo sapiens) (UniProt P11511). Briefly: qHTS assay to identify aromatase inhibitors (AID 743083). Further: nearly all actives have a fitted effect of over 55% in size. Further: potency means the concentration at half of the fitted maximal effect.
Assay [7] is described as follows: qHTS assay to identify aromatase inhibitors - cell viability counter screen (AID 743084).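 Further: cells stimulated with testosterone during compound exposure; nearly all actives have a fitted effect of over 55% in size.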 Further: potency means the concentration at half of the fitted maximal effect.
Assay [8] deals with Aryl hydrocarbon receptor (Homo sapiens) (UniProt P35869). Briefly: qHTS assay to identify small molecule that activate the aryl hydrocarbon receptor (AhR) signaling pathway (AID 743085). Further: nearly all actives have a fitted effect of over 15% in size. Further: potency means the concentration at half of the fitted maximal effect.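 On activation: HG2L7.5c1 human HepG2 liver cells with stably integrated DRE-driven firefly reporter; series mostly up to about 70 µM.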 Summed up:
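Cell line HG2L7.5c1 (human hepatoma, 20× DRE-luc). Plated, 5 h 37C, compound/DMSO added, 24 h 37C. CellTiter-Fluor 30 min 37C → fluorescence; then ONE-Glo 30 min RT → luminescence.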

Assay [9] deals with Peroxisome proliferator-activated receptor gamma (Homo sapiens) (UniProt P37231). Briefly: qHTS assay to identify small molecule agonists of the peroxisome proliferator-activated receptor gamma (PPARg) signaling pathway (AID 743094; active means well fitted activation curve with a large enough effect in the signal ratio in the repeat runs, not every such curve was filed as active; the % refers to the signal ratio). Summed up: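 Compounds dissolved in DMSO were added to PPARg UAS-bla HEK293H cells for 17 h at 37C, and reporter expression was quantified by fluorescence intensity after 1 h with LiveBLAzer B/G FRET substrate.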

Assay [10] concerns the target Estrogen receptor (Homo sapiens) (UniProt P03372). Nature of the assay: qHTS assay to identify small molecule agonists of the estrogen receptor alpha (ER-alpha) signaling pathway (AID 743075; calls by dose curve).
Assay [11] in a line: qHTS assay to identify small molecule antagonists of the peroxisome proliferator-activated receptor gamma (PPARg) signaling pathway - cell viability counter screen (AID 743194). Further: nearly all actives have a fitted effect of over 55% in size. Further: potency means the concentration at half of the fitted maximal effect. Summed up:
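PPARg-UAS-bla HEK293H cells were plated, rested 5 h at 37 C, then treated with compounds plus rosiglitazone (50 nM final) for 17 h at 37 C; viability was then read by CellTiter-Glo luminescence after 30 min at room temperature.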

The nature of assay [12]: qHTS assay for small molecule activators of the heat shock response signaling pathway - cell viability counter screen (AID 743209). Further: nearly all actives have a fitted effect of over 50% in size. Further: potency means the concentration at half of the fitted maximal effect. Summed up:
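Readout: CellTiter-Glo luminescence, 30 min at room temperature. System: HSE-bla HeLa cells, 1500/well, plated overnight. Treatment: compounds in DMSO, 5 h at 37 C.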

Assay [13] in a line: qHTS assay to identify small molecule agonists of the peroxisome proliferator-activated receptor delta (PPARd) signaling pathway - cell viability counter screen (AID 743211). Further: nearly all actives have a fitted effect of over 55% in size. Further: potency means the concentration at half of the fitted maximal effect. The method, boiled down:
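HEK293H PPARd-bla, 3000 cells/well; 5 h preincubation 37C/5% CO2; cpd in DMSO, 17 h 37C; B/G FRET substrate 2 h RT; CellTiter-Glo 30 min RT, luminescence.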

Assay [14] can be described thus: qHTS assay for small molecule activators of the heat shock response signaling pathway (AID 743210; active means well fitted activation curve with a large enough effect in the signal ratio in the repeat runs, with a control signal flat, not every such curve was filed as active; the % refers to the signal ratio; further: series mostly up to about 63 µM). Summed up: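 HSE-bla HeLa cells (beta-lactamase reporter under heat shock response elements) were exposed to compounds for 5 h at 37 C, then loaded with LiveBLAzer B/G FRET substrate for 2.5 h at room temperature before fluorescence reading.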
In assay [15] the target is Estrogen receptor (Homo sapiens) (UniProt P03372). Nature of the assay: qHTS assay to identify small molecule antagonists of the estrogen receptor alpha (ER-alpha) signaling pathway (AID 743069; active means well fitted curve in the direction sought with a large enough effect in the signal ratio in the repeat runs, not every such curve was filed as active; the % refers to the signal ratio). The method, boiled down:
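HEK293 cells stably carrying an ER-alpha-UAS-bla beta-lactamase reporter were pre-cultured overnight in 2% charcoal-stripped FBS medium. Test compounds in DMSO were added together with 17beta-estradiol for 18 hr at 37C. Read-out was fluorescence after 2 hr with LiveBLAzer B/G FRET substrate at room temperature.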

The target is the same in assay [16]. Nature of the assay: qHTS assay to identify small molecule agonists of the estrogen receptor alpha (ER-alpha) signaling pathway using the BG1 cell line (AID 743079). Further: nearly all actives have a fitted effect of over 20% in size.
A short description of assay [17]: qHTS assay to identify small molecule antagonists of the estrogen receptor alpha (ER-alpha) signaling pathway using the BG1 cell line (AID 743080; calls by dose curve;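 further: BG1 cells stimulated with 17beta-estradiol alongside compound; nearly all actives have a fitted effect of over 25% in size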; further: potency means the concentration at half of the fitted maximal effect). Summed up: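 Seeding, 24 h rest, compound transfer from DMSO, 17beta-estradiol addition, 21.5 h incubation, CellTiter-Fluor (30 min, 37 C), then ONE-Glo (30 min, room temperature): this sequence was run on BG1-Luc-4E2 reporter cells.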

Inconclusive results are not listed. Calls of active or inactive are those of the source. Unless noted, the call rests on the fitted dose curve; in most records, active means well fitted curve in the direction sought with a large enough effect in the repeat runs; inconclusive means weak or mixed curves; inactive means no such curve, though single readings can be large; an effect the other way counts as inactive or inconclusive.

Sequence of Aryl hydrocarbon receptor (Homo sapiens) (P35869 whole entry, looked up): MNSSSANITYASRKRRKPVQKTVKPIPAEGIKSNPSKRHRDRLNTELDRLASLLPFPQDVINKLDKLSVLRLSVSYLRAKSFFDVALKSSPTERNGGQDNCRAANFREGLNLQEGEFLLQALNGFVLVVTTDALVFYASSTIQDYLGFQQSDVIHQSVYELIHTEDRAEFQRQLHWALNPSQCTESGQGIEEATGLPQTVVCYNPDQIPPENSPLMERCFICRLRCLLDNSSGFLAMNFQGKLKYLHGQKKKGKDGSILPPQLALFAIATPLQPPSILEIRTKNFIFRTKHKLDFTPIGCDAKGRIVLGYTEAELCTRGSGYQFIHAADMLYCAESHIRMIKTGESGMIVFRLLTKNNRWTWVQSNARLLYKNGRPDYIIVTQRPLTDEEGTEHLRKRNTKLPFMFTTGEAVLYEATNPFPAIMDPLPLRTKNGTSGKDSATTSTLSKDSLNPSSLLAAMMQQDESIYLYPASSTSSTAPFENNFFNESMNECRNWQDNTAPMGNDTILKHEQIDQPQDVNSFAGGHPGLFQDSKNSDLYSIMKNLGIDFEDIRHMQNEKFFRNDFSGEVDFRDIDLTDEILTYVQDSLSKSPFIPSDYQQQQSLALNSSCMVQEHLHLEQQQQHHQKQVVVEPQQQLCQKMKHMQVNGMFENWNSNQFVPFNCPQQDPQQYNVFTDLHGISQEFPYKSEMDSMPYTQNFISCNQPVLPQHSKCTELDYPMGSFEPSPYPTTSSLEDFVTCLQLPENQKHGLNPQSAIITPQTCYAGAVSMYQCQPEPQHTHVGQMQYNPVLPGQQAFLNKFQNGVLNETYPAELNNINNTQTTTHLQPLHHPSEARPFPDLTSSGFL
Sequence of Estrogen receptor (Homo sapiens) (P03372 whole entry, looked up): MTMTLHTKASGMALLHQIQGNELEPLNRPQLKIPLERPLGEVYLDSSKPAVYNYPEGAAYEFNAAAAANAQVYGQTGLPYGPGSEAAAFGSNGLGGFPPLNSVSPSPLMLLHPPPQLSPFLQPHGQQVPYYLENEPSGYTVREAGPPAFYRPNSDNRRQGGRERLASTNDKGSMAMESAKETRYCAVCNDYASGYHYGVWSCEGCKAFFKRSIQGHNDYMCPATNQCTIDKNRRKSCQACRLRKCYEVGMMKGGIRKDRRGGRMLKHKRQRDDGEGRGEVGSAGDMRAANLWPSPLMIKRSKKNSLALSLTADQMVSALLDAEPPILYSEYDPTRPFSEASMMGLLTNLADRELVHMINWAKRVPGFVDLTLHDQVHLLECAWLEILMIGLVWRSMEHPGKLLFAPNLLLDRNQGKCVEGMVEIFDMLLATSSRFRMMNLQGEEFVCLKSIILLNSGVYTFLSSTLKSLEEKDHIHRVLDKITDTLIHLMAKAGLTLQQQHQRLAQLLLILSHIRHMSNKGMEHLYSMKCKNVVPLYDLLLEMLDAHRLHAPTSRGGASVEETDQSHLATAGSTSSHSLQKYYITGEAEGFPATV
Sequence of Aromatase (Homo sapiens) (P11511 whole entry, looked up): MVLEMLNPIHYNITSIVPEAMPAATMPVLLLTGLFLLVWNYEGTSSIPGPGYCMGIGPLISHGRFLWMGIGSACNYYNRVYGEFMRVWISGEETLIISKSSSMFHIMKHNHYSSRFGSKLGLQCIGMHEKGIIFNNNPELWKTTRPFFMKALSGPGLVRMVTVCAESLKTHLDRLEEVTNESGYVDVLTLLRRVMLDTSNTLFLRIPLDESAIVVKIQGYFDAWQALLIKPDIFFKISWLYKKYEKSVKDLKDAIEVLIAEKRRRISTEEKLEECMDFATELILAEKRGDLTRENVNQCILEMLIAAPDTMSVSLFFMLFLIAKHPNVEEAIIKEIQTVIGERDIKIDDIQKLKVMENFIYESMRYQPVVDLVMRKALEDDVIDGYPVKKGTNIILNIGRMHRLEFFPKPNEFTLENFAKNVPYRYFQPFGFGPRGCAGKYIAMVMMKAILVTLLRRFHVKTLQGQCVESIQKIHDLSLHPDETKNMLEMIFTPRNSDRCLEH
Sequence of Peroxisome proliferator-activated receptor gamma (Homo sapiens) (P37231 whole entry, looked up): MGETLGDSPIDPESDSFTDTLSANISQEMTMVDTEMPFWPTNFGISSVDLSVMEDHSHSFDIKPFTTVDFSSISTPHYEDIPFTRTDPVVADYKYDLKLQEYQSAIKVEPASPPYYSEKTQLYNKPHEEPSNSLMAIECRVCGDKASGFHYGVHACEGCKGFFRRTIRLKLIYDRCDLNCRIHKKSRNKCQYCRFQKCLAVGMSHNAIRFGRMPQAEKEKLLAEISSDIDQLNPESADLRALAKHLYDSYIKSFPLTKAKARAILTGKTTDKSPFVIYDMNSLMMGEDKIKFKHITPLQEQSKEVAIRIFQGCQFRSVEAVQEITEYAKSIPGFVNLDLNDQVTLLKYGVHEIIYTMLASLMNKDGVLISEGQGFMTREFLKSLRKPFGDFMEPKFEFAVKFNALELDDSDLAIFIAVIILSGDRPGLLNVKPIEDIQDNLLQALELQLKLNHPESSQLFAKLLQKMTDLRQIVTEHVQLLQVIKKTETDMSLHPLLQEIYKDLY

Regarding `CCN(CC)C(=O)[C@]1(c2ccccc2)C[C@@H]1CN`, the Potency entry in [1], in assay [2], in [3], in [4], in assay [5] and in assay [6] was “inactive” in each case.

On to `CNC(=O)OCc1cccc(COC(=O)NC)n1`, for which the Potency result (in assay [1]; in [2]; in [3]; in assay [4]; in [5]; in the assay with Aromatase (Homo sapiens)) was “inactive” each time. Besides, the Potency entry in assay [7], in assay [8], in assay [6] and in [9] was “inactive” each time.

As for `CC(CNC(=O)c1cccnc1)NC(=O)c1cccnc1` (stereo unspecified), the Potency result (in assay [1]; in [2]; in assay [3]; in assay [4]; in assay [5]; with Aromatase (Homo sapiens)) was “inactive” in each case. The Potency entry in assay [7], in assay [8], in assay [6] and in assay [9] was “inactive” throughout.

Consider `N[C@@H](Cc1cnc[nH]1)C(=O)O`, for which the Potency result (in [1]; in assay [2]; in assay [3]; in [4]; in assay [5]; with Aromatase (Homo sapiens)) was “inactive” in each case. In addition, the Potency result in [7], in [6] and in assay [9] was “inactive” throughout.

Consider `CC(C)c1ncc([N+](=O)[O-])n1C`, for which the Potency entry (in [1]; in [2]; in assay [3]; in [4]; in [5]; with Aromatase (Homo sapiens)) was “inactive” throughout. In addition, the Potency result in assay [7], in assay [8], in [6] and in assay [9] was “inactive” throughout.

In the case of `CC(=O)Nc1ccc(OC(C)=O)cc1`, the Potency entry in assay [1], in assay [2], in assay [3], in assay [4], in assay [5] and in assay [6] was “inactive” throughout.

For the compound `CO/N=C(\C(=O)N[C@@H]1C(=O)N2C(C(=O)O)=C(COC(C)=O)CS[C@H]12)c1csc(N)n1` (stereo in doubt), the Potency result in assay [1], in [2], in assay [3], in [4], in assay [5] and in assay [6] was “inactive” in each case.

For the compound `NC(N)=NCC1COC2(CCCCC2)O1` (stereo unspecified), the Potency result (in assay [1]; in assay [2]; in assay [3]; in [4]; in assay [5]; in the assay with Aromatase (Homo sapiens)) was “inactive” in each case. In addition, the Potency entry in [7], in assay [8], in [6] and in [9] was “inactive” throughout.

For `Cc1cc(Br)ccc1NC(=O)CCl`, the Potency in assay [1] was 21.7 µM (active); in [2] it was 19.3 µM (active); with Aromatase (Homo sapiens), 30.6 µM (active); in assay [7] it was 13.7 µM (active); in assay [6], 54.5 µM (active); in [11] it was 7.76 µM (active). The figures for the Potency in assay [12] and in assay [13] were 12.3 µM (active) and 24.5 µM (active), respectively. Also, the Potency entry in assay [3] and in [10] was “inactive” throughout.

Take `CCCCCN=C(N)N/N=C/c1c[nH]c2ccc(OC)cc12`: the Potency result (in assay [1]; in assay [2]; in assay [3]; in [4]; in assay [5]; with Aromatase (Homo sapiens)) was “inactive” each time. For the same compound, the Potency result in assay [7], in [6] and in [9] was “inactive” in each case. In addition, the Potency was 13.3 µM (active) in assay [11], 29.8 µM (active) in [12] and 8.41 µM (active) in [13].

For the compound `Cc1cc(C(=O)NCCc2ccc(S(=O)(=O)NC(=O)NN3CCCCCC3)cc2)no1`, the Potency result (in [1]; in [2]; in assay [3]; in assay [4]; in [5]; with Aromatase (Homo sapiens)) was “inactive” each time. In addition, the Potency entry in assay [7], in [6] and in assay [9] was “inactive” each time.

Regarding `SC1CCCCC1`, the Potency result (in assay [1]; in assay [2]; in [3]; in assay [4]; in assay [5]; with Aromatase (Homo sapiens)) was “inactive” in each case. Also, the Potency entry in assay [7], in assay [8], in assay [6], in assay [9], in [11] and in assay [12] was “inactive” throughout. The Potency result in assay [13] was “inactive”. The result in [14] was inactive.

With `Nc1ccc(N)c([N+](=O)[O-])c1`, the Potency in [1] is 32.5 µM (active); in [7] it was 61.1 µM (active); in assay [8], 24.3 µM (active). The Potency result (in assay [2]; in assay [3]; with Aromatase (Homo sapiens)) was “inactive” throughout.

In the case of `CCCC(CCC)C(=O)OC1C[C@H]2CC[C@@H](C1)[N+]2(C)C` (stereo partly specified), the Potency entry (in assay [1]; in assay [2]; in assay [3]; in [4]; in assay [5]; in the assay with Aromatase (Homo sapiens)) was “inactive” in each case. Besides, the Potency entry in assay [7], in [8], in [6] and in assay [9] was “inactive” in each case.

For `CC/C=C\C/C=C\C/C=C\C/C=C\C/C=C\CCCC(=O)O`, the Potency result in assay [1], in assay [3], in [15], in assay [4], in assay [10] and in [16] was “inactive” in each case. The Potency entry (in assay [17]; in assay [5]; with Aromatase (Homo sapiens); in assay [7]; in [8]; in assay [6]) was “inactive” in each case.

Consider `CCCCC/C=C\C=C\C(=O)OCC`, for which the Potency in [1] is 31.9 µM (active); in [2] it was 28.4 µM (active); in [7], 56.8 µM (active). Besides, the Potency result in assay [4], in assay [10], in [16], in [5] and in [6] was “inactive” in each case.

Take `CCCCCCCCCCCC[n+]1ccc2ccccc2c1`: the Potency was 7.5 µM (active) in assay [1]; 3.76 µM (active) in assay [2]; 2.13 µM (active) in [4]; 7.5 µM (active) in assay [17]; 26.6 µM (active) in assay [5]; 10.6 µM (active) with Aromatase (Homo sapiens). In addition, the Potency entry in [10] and in [8] was “inactive” in each case.
